PubChem BioAssay (NCATS)
Results filed as inconclusive are left out. Calls of active or inactive are those of the source. The call rests on the fitted dose curve; in most records, active means well fitted cell-killing curve with a large enough effect; inconclusive means small, poorly fitted or top-dose-only effect, or effect the other way; inactive means flat fitted curve, though single readings scatter.

How the values were obtained:
Test in all cases: Primary qHTS to identify gynecologic anti-cancer compounds using libraries of approved drugs and bioactive compounds (AID 1345084); further: nearly all actives have a fitted effect of over 55% in size
C33A = conditions: Gynecologic cancer cell panel viability, ATPlite luminescence, 48 h; series mostly up to 57.5 µM
How it was run: (§1)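 ATP-based viability (ATPlite), 1,000 cells/well, 16 h pre-incubation, 48 h compound at 37 C, 5% CO2, 15 min RT before read.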

CAOV3 = conditions: Gynecologic cancer cell panel viability, ATPlite luminescence, 48 h; series mostly up to 57.5 µM
How it was run: as §1

CASKI = conditions: Gynecologic cancer cell panel viability, ATPlite luminescence, 48 h; series mostly up to 57.5 µM
How it was run: as §1

Es-2 = conditions: Gynecologic cancer cell panel viability, ATPlite luminescence, 48 h; series mostly up to 57.5 µM
How it was run: as §1

HeLa = conditions: Gynecologic cancer cell panel viability, ATPlite luminescence, 48 h; series mostly up to 57.5 µM
How it was run: as §1

Hek293T = conditions: Gynecologic cancer cell panel viability, ATPlite luminescence, 48 h, control line for the selectivity index; series mostly up to 57.5 µM
How it was run: as §1

JEG-3 = conditions: Gynecologic cancer cell panel viability, ATPlite luminescence, 48 h; series mostly up to 57.5 µM
How it was run: as §1

OV90 = conditions: Gynecologic cancer cell panel viability, ATPlite luminescence, 48 h; series mostly up to 57.5 µM
How it was run: as §1

PA-1 = conditions: Gynecologic cancer cell panel viability, ATPlite luminescence, 48 h; series mostly up to 57.5 µM
How it was run: as §1

Tov-21-G = conditions: Gynecologic cancer cell panel viability, ATPlite luminescence, 48 h; series mostly up to 57.5 µM
How it was run: as §1

Tov112D = conditions: Gynecologic cancer cell panel viability, ATPlite luminescence, 48 h; series mostly up to 57.5 µM
How it was run: as §1

SKOV3 = conditions: Gynecologic cancer cell panel viability, ATPlite luminescence, 48 h; series mostly up to 57.5 µM
How it was run: as §1

Measured: Potency

CC(=O)C=C=C1C(C)(C)CC(O[C@@H]2O[C@H](CO)[C@@H](O)[C@H](O)[C@H]2O)CC1(C)O (stereo partly specified)
inactive: C33A | CAOV3 | CASKI | Es-2 | HeLa | Hek293T | JEG-3 | OV90 | PA-1 | Tov-21-G | Tov112D

CCC(O)C(C)C1CCC(C(C)C(=O)O)O1 (stereo unspecified)
inactive: C33A | CAOV3 | CASKI | Es-2 | HeLa | Hek293T | JEG-3 | OV90 | PA-1 | Tov-21-G | Tov112D

CC(C)C[C@H](CC(=O)NO)C(=O)N[C@@H](Cc1ccc2ccccc2c1)C(=O)N[C@@H](C)C(=O)NCCN
inactive: C33A | CAOV3 | CASKI | Es-2 | HeLa | Hek293T | JEG-3 | OV90 | PA-1 | Tov-21-G | Tov112D

O=C(c1ccc2nccnc2c1)N1CCCCC1
inactive: C33A | CAOV3 | CASKI | Es-2 | HeLa | Hek293T | JEG-3 | OV90 | PA-1 | Tov-21-G | Tov112D

CC(=O)OC1C(O)CC2(C)C(CCC(C)C23Cc2c(O)cc(CO)c(C=O)c2O3)C1(C)C (stereo unspecified)
inactive: C33A | CAOV3 | CASKI | Es-2 | HeLa | Hek293T | JEG-3 | OV90 | SKOV3 | Tov-21-G | Tov112D

CC1(C)CCC[C@@]2(C)C1[C@H](OC(=O)/C=C/C=C/C(=O)O)C=C1COC(=O)[C@@]12O (stereo partly specified)
inactive: C33A | CAOV3 | CASKI | Es-2 | HeLa | Hek293T | JEG-3 | OV90 | SKOV3 | Tov-21-G | Tov112D

Cc1cc(C(=O)N2CCCCc3ccccc32)ccc1CNC(=O)N1CCC[C@H]1C(=O)N(C)C
inactive: C33A | CAOV3 | CASKI | Es-2 | HeLa | Hek293T | JEG-3 | OV90 | PA-1 | Tov-21-G | Tov112D

O=C(O)CC1CCC(c2ccc(-c3ccc4nc(C(=O)NCc5ccc(OC(F)(F)F)cc5)cn4c3)cc2)CC1 (stereo unspecified)
inactive: C33A | CAOV3 | CASKI | Es-2 | HeLa | Hek293T | JEG-3 | OV90 | PA-1 | Tov-21-G | Tov112D

COc1cc2oc(-c3ccc(O)cc3O)cc2c(OC)c1CC=C(C)C
inactive: C33A | CAOV3 | CASKI | Es-2 | HeLa | Hek293T | JEG-3 | OV90 | SKOV3 | Tov-21-G | Tov112D

C/C(=C\C=C\C(C)C1CCC2(C)C3CCC4C(C)(C)C(=O)CCC45CC35CCC12C)C(=O)O (stereo unspecified)
inactive: C33A | CAOV3 | CASKI | Es-2 | HeLa | Hek293T | JEG-3 | OV90 | SKOV3 | Tov-21-G | Tov112D

CC(C)(C)NS(=O)(=O)c1cncc(-c2cc(F)c3nc(N)nn3c2)c1
inactive: C33A | CAOV3 | CASKI | Es-2 | HeLa | Hek293T | JEG-3 | OV90 | SKOV3 | Tov-21-G | Tov112D

CC1(C)CC[C@]2(C(=O)O[C@@H]3O[C@H](CO)[C@@H](O)[C@H](O)[C@H]3O)CC[C@]3(C)C(=CCC4[C@@]5(C)C[C@@H](O)[C@H](O)[C@](C)(C(=O)O)C5CC[C@]43C)C2C1O (stereo partly specified)
inactive: C33A | CAOV3 | CASKI | Es-2 | HeLa | Hek293T | JEG-3 | OV90 | PA-1 | Tov-21-G | Tov112D

CO[C@H]1O[C@@H]2O[C@]3(C)CC[C@H]4[C@H](C)CC[C@@H]([C@H]1C)[C@@]24OO3
inactive: C33A | CAOV3 | CASKI | Es-2 | HeLa | Hek293T | JEG-3 | OV90 | PA-1 | Tov-21-G | Tov112D

O=C1NC2CCc3nc4ccccc4c(=O)n3C2=Nc2ccccc21 (stereo unspecified)
inactive: C33A | CAOV3 | CASKI | Es-2 | HeLa | Hek293T | JEG-3 | OV90 | SKOV3 | Tov-21-G | Tov112D

CN(C)CC1CCOC1(c1ccccc1)c1ccccc1 (stereo unspecified)
inactive: C33A | CAOV3 | CASKI | Es-2 | HeLa | Hek293T | JEG-3 | OV90 | PA-1 | Tov-21-G | Tov112D

C[C@@H]1CCC2C(C)(C)[C@H](O)CC[C@]2(C)[C@@]12Cc1c(O)cc3c(c1O2)CN([C@@H](CCC(=O)O)C(=O)O)C3=O (stereo partly specified)
inactive: C33A | CAOV3 | CASKI | Es-2 | HeLa | Hek293T | JEG-3 | OV90 | SKOV3 | Tov-21-G | Tov112D
